PubChem BioAssay (EPA / NIEHS)
The source made the active and inactive calls. The calls were made as follows: active = hit-call score of the fitted dose curve at least 0.9, where 1 is the maximum; inactive = score below 0.9.

What was measured:
[1] = target: Bile acid receptor (Homo sapiens) (UniProt Q96RI1); test: ATG_IR1_CIS: Attagene CIS-FACTORIAL HepG2 Assay for human Nuclear Receptor Subfamily 1 Group H Member 4 (NR1H4), IR1 submotif (AID 2282946); settings: IR1 reporter transcription, actives raise or lower the signal
Bile acid receptor (Homo sapiens), sequence (Q96RI1 whole entry, looked up): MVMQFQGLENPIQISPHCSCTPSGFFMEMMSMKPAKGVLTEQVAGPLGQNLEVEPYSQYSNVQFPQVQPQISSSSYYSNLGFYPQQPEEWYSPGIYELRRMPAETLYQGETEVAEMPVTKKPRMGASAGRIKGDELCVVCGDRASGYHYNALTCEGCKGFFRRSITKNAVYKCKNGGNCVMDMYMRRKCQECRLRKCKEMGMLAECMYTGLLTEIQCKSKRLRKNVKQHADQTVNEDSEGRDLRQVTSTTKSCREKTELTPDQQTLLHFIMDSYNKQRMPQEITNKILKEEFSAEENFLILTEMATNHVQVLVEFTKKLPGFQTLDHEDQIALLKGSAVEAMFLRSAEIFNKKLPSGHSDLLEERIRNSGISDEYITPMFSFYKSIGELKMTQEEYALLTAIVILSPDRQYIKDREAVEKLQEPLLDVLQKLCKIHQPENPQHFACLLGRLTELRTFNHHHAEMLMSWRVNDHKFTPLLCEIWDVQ
Summary of the method: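 Readout: reporter transcript levels by RT-PCR with fluorescent capillary electrophoresis, from HepG2 cells transiently transfected with multiplexed cis-regulated reporters and dosed 24 h. Gain- or loss-of-signal fitted versus DMSO negative control.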

[2] = ATG_GRE_CIS: Attagene CIS-FACTORIAL HepG2 Assay for human Glucocorticoid Response Elements (GRE) (AID 2282947); settings: HepG2 GRE cis-reporter, Attagene multiplex mRNA; actives raise or lower the signal
Summary of the method: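 HepG2, transient cis-reporter transfection, 24 h. Reporter mRNA: RT-PCR then CE, fluorescence. Fit both directions vs DMSO.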

[3] = ATG_ISRE_CIS: Attagene CIS-FACTORIAL HepG2 Assay for human Interferon Regulatory Factor 1 (IRF1) binding to an Interferon-Stimulated Response Element (ISRE) (AID 2282948); settings: HepG2 ISRE cis-reporter (Attagene), mRNA transcription readout; actives raise or lower the signal
Summary of the method: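 Uses HepG2 liver cells transfected with cis-regulated reporters and measures mRNA 24 h post-dosing through RT-PCR, primer-extension labelling and capillary electrophoresis, with DMSO as negative control.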

[4] = ATG_M_32_CIS: Attagene CIS-FACTORIAL HepG2 Assay for M32 Transcription Factor (Internal Marker) (AID 2282949); settings: HepG2 Attagene cis-factorial M32 reporter, mRNA; actives raise or lower the signal;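 also: background control marker of the multiplexed CIS panel rather than a real target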
Summary of the method: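 Transient MRTU transfection of HepG2; 24 h compound treatment; TriZol RNA, oligo(dT) RT, reporter PCR, 6-FAM primer extension, HpaI cut, CE. Gain/loss of signal vs DMSO.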

[5] = ATG_M_06_CIS: Attagene CIS-FACTORIAL HepG2 Assay for M06 Transcription Factor (Internal Marker) (AID 2282950); settings: HepG2 Attagene CIS-FACTORIAL M06 internal marker reporter; actives raise or lower the signal
Summary of the method: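 Measured 24 h post-dosing in transiently transfected HepG2 cells, this internal-marker endpoint reports reporter mRNA via RT-PCR with fluorescent primer extension and capillary electrophoresis. DMSO served as negative control and baseline for bidirectional fitting.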

[6] = target: Hypoxia-inducible factor 1-alpha (Homo sapiens) (UniProt Q16665); test: ATG_HIF1a_CIS: Attagene CIS-FACTORIAL HepG2 Assay for human Hypoxia Inducible Factor 1 (HIF1A) (AID 2282951); settings: HepG2 Attagene cis-factorial HIF1a reporter transcription; actives raise or lower the signal
Hypoxia-inducible factor 1-alpha (Homo sapiens), sequence (Q16665 whole entry, looked up): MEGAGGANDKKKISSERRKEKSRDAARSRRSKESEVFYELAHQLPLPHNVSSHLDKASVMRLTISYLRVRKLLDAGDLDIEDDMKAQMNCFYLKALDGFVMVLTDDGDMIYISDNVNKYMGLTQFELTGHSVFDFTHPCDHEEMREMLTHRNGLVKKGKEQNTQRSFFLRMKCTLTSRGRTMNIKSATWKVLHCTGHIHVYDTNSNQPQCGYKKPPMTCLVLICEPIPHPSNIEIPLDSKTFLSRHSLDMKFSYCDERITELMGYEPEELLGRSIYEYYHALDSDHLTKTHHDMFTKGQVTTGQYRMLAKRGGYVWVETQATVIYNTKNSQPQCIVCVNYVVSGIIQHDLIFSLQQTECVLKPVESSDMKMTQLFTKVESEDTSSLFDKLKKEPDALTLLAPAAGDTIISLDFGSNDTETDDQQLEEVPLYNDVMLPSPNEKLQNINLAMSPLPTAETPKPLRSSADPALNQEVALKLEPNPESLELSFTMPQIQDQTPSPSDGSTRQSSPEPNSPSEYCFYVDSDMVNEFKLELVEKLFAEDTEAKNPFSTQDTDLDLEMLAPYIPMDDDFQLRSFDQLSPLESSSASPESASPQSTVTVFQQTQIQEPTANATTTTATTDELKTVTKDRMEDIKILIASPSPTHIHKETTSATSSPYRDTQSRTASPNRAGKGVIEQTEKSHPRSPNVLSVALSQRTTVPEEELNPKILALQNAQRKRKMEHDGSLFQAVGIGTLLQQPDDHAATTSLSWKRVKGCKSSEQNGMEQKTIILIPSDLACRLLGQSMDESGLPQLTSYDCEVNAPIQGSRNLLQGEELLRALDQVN
Summary of the method: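 After 24 h chemical exposure of reporter-transfected HepG2 cells, reporter cDNA was PCR-amplified, labelled by 6-FAM primer extension (2 min 95 C, 20 s 68 C, 10 min 72 C), HpaI-cut (2 h, 37 C) and analysed by CE.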

[7] = target: Hepatocyte nuclear factor 6 (Homo sapiens) (UniProt Q9UBC0); test: ATG_HNF6_CIS: Attagene CIS-FACTORIAL HepG2 Assay for human Hepatocyte Nuclear Factor 6 (HNF6) (AID 2282952); settings: HepG2 Attagene cis-factorial HNF6 reporter transcription; actives raise or lower the signal
Hepatocyte nuclear factor 6 (Homo sapiens), sequence (Q9UBC0 whole entry, looked up, the tested form may be a part): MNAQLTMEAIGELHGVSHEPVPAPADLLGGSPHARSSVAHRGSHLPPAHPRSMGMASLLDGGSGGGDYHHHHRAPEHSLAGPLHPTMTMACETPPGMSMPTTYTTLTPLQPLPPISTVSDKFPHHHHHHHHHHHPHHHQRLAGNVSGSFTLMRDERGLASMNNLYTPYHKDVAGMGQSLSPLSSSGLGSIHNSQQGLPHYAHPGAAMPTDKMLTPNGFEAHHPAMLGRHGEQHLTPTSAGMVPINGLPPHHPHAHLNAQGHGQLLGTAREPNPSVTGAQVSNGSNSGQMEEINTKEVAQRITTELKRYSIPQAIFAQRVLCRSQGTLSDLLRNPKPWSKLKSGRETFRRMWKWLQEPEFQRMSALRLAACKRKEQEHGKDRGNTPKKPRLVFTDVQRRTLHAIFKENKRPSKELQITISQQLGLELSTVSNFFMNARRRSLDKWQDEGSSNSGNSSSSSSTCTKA
Summary of the method: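 Twenty-four-hour chemical treatment of reporter-transfected HepG2 cells precedes RNA isolation, DNase-treated reverse transcription and PCR of reporter sequences. Labelled fragments are sized by capillary electrophoresis and fitted bidirectionally versus DMSO.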

[8] = target: Heat shock factor protein 1 (Homo sapiens) (UniProt Q00613); test: ATG_HSE_CIS: Attagene CIS-FACTORIAL HepG2 Assay for human Heat Shock Transcription Factor 1 (HSE) (AID 2282953); settings: HepG2 HSE cis-reporter, Attagene RNA transcription; actives raise or lower the signal
Heat shock factor protein 1 (Homo sapiens), sequence (Q00613 whole entry, looked up): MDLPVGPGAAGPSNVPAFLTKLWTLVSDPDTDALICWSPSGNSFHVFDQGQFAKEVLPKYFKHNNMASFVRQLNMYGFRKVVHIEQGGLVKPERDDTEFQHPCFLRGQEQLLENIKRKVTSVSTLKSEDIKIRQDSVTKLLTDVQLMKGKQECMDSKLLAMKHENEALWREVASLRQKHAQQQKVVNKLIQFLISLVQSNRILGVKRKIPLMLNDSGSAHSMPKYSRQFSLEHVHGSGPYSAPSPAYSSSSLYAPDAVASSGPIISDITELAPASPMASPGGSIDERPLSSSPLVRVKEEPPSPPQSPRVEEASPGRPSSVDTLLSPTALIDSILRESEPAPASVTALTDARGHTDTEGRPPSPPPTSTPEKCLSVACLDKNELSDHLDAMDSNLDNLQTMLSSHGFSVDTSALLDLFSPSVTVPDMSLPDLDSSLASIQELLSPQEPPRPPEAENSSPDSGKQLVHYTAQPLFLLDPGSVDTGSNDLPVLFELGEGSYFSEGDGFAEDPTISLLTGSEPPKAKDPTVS
Summary of the method: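 Reporter mRNA induction in HepG2 is measured 24 h after dosing, using transiently transfected multiplexed cis-regulated reporter units. Signal comes from capillary electrophoresis of labelled RT-PCR products, with DMSO as negative control.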

[9] = ATG_MRE_CIS: Attagene CIS-FACTORIAL HepG2 Assay for human Metal Responsive Element (MRE) (AID 2282954); settings: HepG2 MRE cis-reporter transcription, Attagene multiplex; actives raise or lower the signal
Summary of the method: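 Readout: capillary electrophoresis of 6-FAM-labelled, HpaI-digested RT-PCR reporter products. System: HepG2 cells carrying transient multiplexed cis reporters, dosed 24 h. Analysis: bidirectional fit, DMSO baseline.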

[10] = ATG_PBREM_CIS: Attagene CIS-FACTORIAL HepG2 Assay for human Phenobarbital-responsive Enhancer Module (PBREM) (AID 2282955); settings: HepG2 PBREM cis-reporter, Attagene multiplexed transcription; actives raise or lower the signal
Summary of the method: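 Measures endogenous factor action on a phenobarbital-responsive enhancer module. HepG2 transiently carrying cis reporters, 24 h treatment, mRNA read-out by RT-PCR plus capillary electrophoresis.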

Measured: AC50

O=CC1CC1
inactive: all assays above

CCCCCCOC(=O)C(C)CC (centres undefined)
inactive: all assays above

C=COCCCC
not listed: [8]
inactive: all other assays above

CC(C)(C)C(=O)C=Cc1ccc(Cl)cc1
inactive: [2] | [10]
active: [1] 10 µM | [3] 24.9 µM | [4] 132 µM | [5] 148 µM | [6] 26.3 µM | [7] 23.6 µM | [8] 34.3 µM

Nc1ccc(N)c(Cl)c1
active: [3] 45.7 µM | [7] 57.2 µM | [8] 8.3 µM | [10] 26.2 µM
inactive: all other assays above

CCCCCCCCc1ccc(Nc2ccc(CCCCCCCC)cc2)cc1
not listed: [8]
inactive: all other assays above

CC1=NN(c2cc(S(=O)(=O)O)ccc2Cl)C(=O)C1N=Nc1ccccc1 (centres undefined)
not listed: [8]
inactive: all other assays above

COCC(C)N (centres undefined)
inactive: all assays above

C=C1[C@H]2CC[C@@H]3[C@H]2C(C)(C)CCC[C@]13C
not listed: [8]
inactive: all other assays above

CCCCCCC(O)CO (centres undefined)
not listed: [3]
inactive: all other assays above

Cc1cc(C)c(C)cc1C
not listed: [2] | [10]
inactive: all other assays above

Oc1ccc(Cl)cc1Cc1cc(Cl)ccc1O
active: [1] 11.1 µM | [9] 11.1 µM
not listed: [6]
inactive: all other assays above

Cc1cccc(N(C)C(=S)Oc2ccc3ccccc3c2)c1
active: [9] 1.89 µM | [10] 2.06 µM
not listed: [6]
inactive: all other assays above

CC(=O)OC1C2(C)CCC(C2)C1(C)C (centres undefined)
not listed: [3] | [10]
inactive: all other assays above

C=C(C)C(=O)OCCO
not listed: [3]
inactive: all other assays above

O=C1OC(=O)c2cc(Oc3ccc4c(c3)C(=O)OC4=O)ccc21
not listed: [2] | [10]
inactive: all other assays above

O=c1cc[nH]c(=S)[nH]1
not listed: [3]
inactive: all other assays above

Cc1cccc(N)n1
not listed: [2] | [10]
inactive: all other assays above

c1ccc2c(c1)ccc1cc3c(ccc4ccccc43)cc12
not listed: [3] | [6] | [10]
inactive: all other assays above

CC1=Nc2ccc3ccccc3c2C1(C)C
active: [8] 147 µM | [9] 100 µM
not listed: [2] | [10]
inactive: all other assays above

C#CC1(O)CC[C@H]2[C@@H]3CCC4=CCCC[C@@H]4[C@H]3CC[C@@]21C (some centres undefined)
active: [1] 0.849 µM | [7] 55.3 µM
not listed: [6] | [10]
inactive: all other assays above

CC(C)C(=O)C(C)C
active: [8] 68.7 µM
not listed: [3] | [9]
inactive: all other assays above

C(=CC=Nc1ccccc1)C=CNc1ccccc1
not listed: [2]
inactive: all other assays above

CC=CC(F)(F)C(F)(F)C(F)(F)F
not listed: [3]
inactive: all other assays above

COC(=O)C1=C(C)NC(C)=C(C(=O)OCC(C)C)C1c1ccccc1[N+](=O)[O-] (centres undefined)
active: [6] 18 µM
not listed: [3] | [8]
inactive: all other assays above
